BRCA1 expr act = BRCA1 expression activation | Potency, µM (top dose mostly 46.1 µM), without a hit: top-dose activation, actives largely listed as activators | 380,000 tested, 1.1% active | MCF7-BRCA1-FFLuc reporter, luminescence, 48 h; response scale: scaled: vehicle 0%, 10 µM genistein 100%; further: potency means the concentration at half of the fitted maximal effect; nearly all actives have a fitted effect of over 80% in size
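Reporter cells (MCF7, BRCA1 promoter-firefly luciferase) received library compounds across a concentration series for 48 h. End-point luminescence was measured and concentration-effect curves derived after normalization.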
IL2 activator = activators of IL-2; IL-2 activation reporter assay, cell-based qHTS; stimulated with anti-CD3/CD4/CD28 beads; in transgenic mouse T cells; activation, % (series mostly up to about 46 µM); 360,000 tested, 0.065% active; AID 652025; in the data active means activation above about 50%; inconclusive means mostly about 30% to 49%; further: 0% is about no effect
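Using fluorescent plate cytometry, EGFP and DsRed are detected in transgenic mouse T cells stimulated 18 h at 37 degrees C with antibody-coated beads after 60 min compound pretreatment.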
Nrf2 ARE act = activators of Nrf2 (ARE) signaling. AREc32 ARE-luciferase reporter (MCF7-derived line), luminescence, 24 h. Potency, µM (top dose mostly 46.1 µM), without a hit: top-dose activation, most hits filed as activators. 410,000 tested, 0.31% active. AID 624171; further: potency means the concentration at half of the fitted maximal effect; % of control where 0% means no effect; nearly all actives have a fitted effect of over 65% in size
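ARE activation measured as luciferase luminescence (Steady-Glo, 30 min RT) in AREc32_Fluc cells after 24 hr compound exposure at 37 deg C, 5% CO2; cells seeded overnight at 1000/well in OPTI-MEM, 5% FBS.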
N370S GC mod = inhibitors or activators of N370S glucocerebrosidase for Gaucher disease; P04062; N370S GC spleen homogenate, 4MU-glucoside fluorescence; Potency, µM (highest dose often 59.4 µM), for inactives: at the highest dose activity change, negative = inhibition, most hits filed as inhibitors; 330,000 tested, 0.092% active; AID 2101;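 further: potency means the concentration at half of the fitted maximal effect; 0% = full enzyme activity and -100% = no enzyme basal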
Chronic BCR inh = chronic active BCR signaling inhibition. 340,000 tested, 0.05% active. Potency, µM (series often up to 46.1 µM), for the others: top-dose activity change, negative = inhibition, usual class: inhibitors. AID 493014. ABC-DLBCL IkBa-CBG/CBR reporter, luminescence ratio, 4 h; active means well fitted inhibition curve with a large enough effect in the signal ratio, with a control signal flat, not every such curve was filed as active; inconclusive means small, poorly fitted or top-dose-only effect, or effect the other way, or a change in a side signal; the % refers to the signal ratio;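 further: potency means the concentration at half of the fitted maximal effect; plate controls were basal doxycycline-induced cells for no effect and cells given 10 µM MG132 for full effect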
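Doxycycline induced both beetle luciferases in TMD8 lymphoma cells; IKK-driven degradation limits the IkappaBalpha-fused green signal, while red luminescence normalises for cell number and nonspecific effects. Compounds tested up to 46 uM, 4 hrs.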
Integrin act MD = integrin-mediated muscular dystrophy alleviation activation; alpha7betagal myoblasts, beta-gal FDG fluorescence, 48 h; Potency, µM (series often up to 38.3 µM), for the others: at the top dose activation, actives largely listed as activators; 350,000 tested, 0.064% active; AID 624291;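 further: potency means the concentration at half of the fitted maximal effect; 100% = response of the positive control SU9516; nearly all actives have a fitted effect of over 60% in size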
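Alpha7betagal+/- myoblasts (passage 13) were plated 16-24 hr, then exposed to compounds (1:260 dilution of DMSO stock) for 48 hours at 37C. After MPER lysis, β-galactosidase reporter activity was read as FDG fluorescence (ex 480/em 540) after 30 minutes.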
The depositor's hits bear a star; ! = not active in a repeat; [ ] = another dose, or the depositor's remark. This is a sample that favours compounds with a hit; in the whole collection about 1.4% have one here. Unless noted, the call rests on the fitted dose curve; in most records, active means well fitted curve in the direction sought with a large enough effect; inconclusive means small, poorly fitted or top-dose-only effect, or another doubt; inactive means no such curve, though single readings can be large; an effect the other way counts as inactive or inconclusive.

What do the screens show for `O=C(COC(=O)/C=C/c1ccccc1[N+](=O)[O-])NCc1ccco1`?
BRCA1 expr act: 1.4%; IL2 activator: -0.6; Nrf2 ARE act: 14.1µM*; Chronic BCR inh: -4.7%; Integrin act MD: 1.9%

How did Cc1cc(C(=O)COC(=O)c2ccc(NC(=O)CC#N)cc2)c(C)n1C1CC1 do in these assays?
BRCA1 expr act: 4.47µM*; IL2 activator: 3.3; Nrf2 ARE act: -0.4%; N370S GC mod: -7.9%; Chronic BCR inh: inconclusive; Integrin act MD: 8.6%

What do the screens show for `O=C(/C=C/c1ccc(F)cc1)Nc1ccc(S(=O)(=O)N2CCOCC2)cc1`?
BRCA1 expr act: -15.3%; IL2 activator: -1.0; Nrf2 ARE act: -0.2%; N370S GC mod: -3.1%; Chronic BCR inh: 1.3%; Integrin act MD: -13.9%

Results for COc1ccc(/C=C/C(=O)NC(=S)N2CCN(c3ccccc3OC)CC2)cc1 ?
BRCA1 expr act: 3.98µM*; IL2 activator: -0.4; Nrf2 ARE act: 0.0%; N370S GC mod: -8.1%; Chronic BCR inh: 2.2%; Integrin act MD: -10.0%

Results for O=C(Nc1cccc2nsnc12)c1cccs1 ?
BRCA1 expr act: 7.08µM*!; IL2 activator: 1.8; Nrf2 ARE act: 7.94µM*; N370S GC mod: 0.5%; Chronic BCR inh: inconclusive; Integrin act MD: -1.5%

What do the screens show for `O=C(/C=C/c1ccccc1Cl)N1CCOCC1`?
BRCA1 expr act: 32.0%; IL2 activator: -0.4; Nrf2 ARE act: 1.0%; N370S GC mod: 3.2%; Chronic BCR inh: -0.2%; Integrin act MD: 16.4%

How did Cc1ccc(N2C(=NC(=O)c3ccccc3)SC3CS(=O)(=O)CC32)cc1 (centres undefined) do in these assays?
BRCA1 expr act: -19.1%; IL2 activator: -2.7; Nrf2 ARE act: 0.1%; N370S GC mod: 4.1%; Chronic BCR inh: 0.9%; Integrin act MD: inconclusive

Results for CC1Oc2ccccc2C=C1/C=N/NC(=O)c1ccccc1 (centres undefined) ?
BRCA1 expr act: 3.16µM*; IL2 activator: -3.4; Nrf2 ARE act: 4.4%; N370S GC mod: 2.0%; Chronic BCR inh: inconclusive; Integrin act MD: 4.3%

How did CCCN1C(=O)c2ccccc2NC1c1ccc(OC)c(COc2cccc(C)c2C)c1 (centres undefined) do in these assays?
BRCA1 expr act: -44.5%

Results for CCN(CC)c1ccc(C=C2C(=O)OC(c3ccccc3)OC2=O)cc1 (centres undefined) ?
BRCA1 expr act: 23.3%; IL2 activator: -0.4; Nrf2 ARE act: 3.4%; N370S GC mod: 1.6%; Chronic BCR inh: 2.4%; Integrin act MD: 24.0%

Results for Fc1ccccc1-c1nc2ccccc2[nH]1 ?
BRCA1 expr act: 3.98µM*; IL2 activator: -0.1; Nrf2 ARE act: 10.5%; N370S GC mod: 14.4%; Chronic BCR inh: inconclusive; Integrin act MD: 4.7%

Results for Cc1nc2oc3ccc(F)cc3c(=O)c2cc1C(=O)O ?
BRCA1 expr act: 29.1%; IL2 activator: 0.1; Nrf2 ARE act: 0.5%; N370S GC mod: -7.3%; Chronic BCR inh: 4.1%; Integrin act MD: inconclusive

What do the screens show for `O=C(/C=C/c1cc(Br)ccc1F)OCC(=O)N1CCCC1`?
BRCA1 expr act: 0.1%; IL2 activator: -0.2; Nrf2 ARE act: 11.2µM*; Chronic BCR inh: 2.4%; Integrin act MD: -28.3%

Results for O=C(NCc1n[nH]c(=S)n1-c1ccc(Cl)c(Cl)c1)c1ccco1 ?
BRCA1 expr act: -16.0%; IL2 activator: -2.3; Nrf2 ARE act: 0.4%; N370S GC mod: -2.6%; Chronic BCR inh: 4.0%; Integrin act MD: 4.0%

How did COc1ccc(OC)c(C=Nc2ccccc2-c2nc3ccccc3[nH]2)c1 do in these assays?
BRCA1 expr act: 64.6%; IL2 activator: 0.2; Nrf2 ARE act: 17.7%; N370S GC mod: inconclusive; Chronic BCR inh: 3.7%; Integrin act MD: 5.7%

What do the screens show for `S=C(NCCc1c[nH]c2ccccc12)NC1CCCCC1`?
BRCA1 expr act: 11.2µM*; IL2 activator: 0.0; Nrf2 ARE act: 0.7%; N370S GC mod: 3.1%; Chronic BCR inh: inconclusive; Integrin act MD: 4.8%
